# PubChem BioAssay (NCI)
# About 79,000 compounds went through this panel and 15% of them were active in at least one assay; those are over-represented in the sample as a whole. A number with no mark means an inactive call. The source made the active and inactive calls. Rule as the data show it: active = growth inhibition above about 70%; inactive = the rest.
# Tests used:
# [1] = NCI Yeast Anticancer Drug Screen. Data for the rad52 strain (AID 147);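 also: 0% = growth of vehicle-treated control cultures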; details: S. cerevisiae rad52 mutant growth inhibition, active compounds read high
# Method in brief: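 Screen used a yeast mutant impaired in DNA repair. After compound exposure, growth was measured. Values reflect inhibition compared with vehicle-treated cells.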
# [2] = NCI Yeast Anticancer Drug Screen. Data for the wt1 strain (AID 149);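 also: 0% = growth of vehicle-treated wt1 cultures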; details: S. cerevisiae wt1 strain (SPY 50644) growth inhibition, active compounds read high
# Method in brief: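 Measured: growth of wt1 yeast under compound versus vehicle treatment, reported as inhibition.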
# [3] = NCI Yeast Anticancer Drug Screen. Data for the rad50EPP+ strain (AID 151);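 also: 0% = growth of vehicle-treated control cultures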; details: S. cerevisiae rad50 mutant strain, active compounds read high
# Method in brief: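 Exposing the rad50EPP+ strain to each compound, growth was compared with vehicle-only cultures to give inhibition.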
# [4] = NCI Yeast Anticancer Drug Screen. Data for the mgt1 strain (AID 153); details: S. cerevisiae mgt1 mutant growth inhibition, active compounds read high
# Method in brief: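 Genetically defined yeast (mgt1) treated with compound; inhibition of growth expressed against vehicle-treated controls.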
# [5] = NCI Yeast Anticancer Drug Screen. Data for the rad50 strain (AID 155);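 also: 0% = growth of vehicle-only cultures of the same strain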; details: S. cerevisiae rad50 strain growth inhibition, active compounds read high
# Method in brief: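 Growth of the mutant yeast was measured after compound exposure and referenced to vehicle-treated cultures.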
# [6] = NCI Yeast Anticancer Drug Screen. Data for the mec2-1 strain (AID 157); details: S. cerevisiae mec2-1 strain, active compounds read high
# Method in brief: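 Readout is yeast growth inhibition, normalised to vehicle-treated controls, in the mec2-1 strain exposed to compound.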
# [7] = NCI Yeast Anticancer Drug Screen. Data for the rad14 strain (AID 159);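 also: 0% = growth of vehicle-treated control cultures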; details: S. cerevisiae rad14 strain growth inhibition, active compounds read high
# Method in brief: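 Here, inhibition of yeast growth was measured after compound exposure, using a strain with a genetic defect in DNA damage repair and vehicle-treated cultures as the reference.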
# [8] = NCI Yeast Anticancer Drug Screen. Data for the sgs1 mgt1 strain (AID 161);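 also: 0% = growth of cultures given vehicle only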; details: S. cerevisiae sgs1 mgt1 strain, active compounds read high
# Method in brief: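 Yeast cells carrying a defined DNA-repair defect were exposed to test compounds. Growth inhibition was measured relative to vehicle-treated controls.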
# [9] = NCI Yeast Anticancer Drug Screen. Data for the CLN2oe strain (AID 163);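 also: 0% = growth of vehicle-only control cultures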; details: S. cerevisiae CLN2oe strain, active compounds read high
# Method in brief: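 Values reflect how much compound exposure reduced yeast growth, referenced to vehicle-exposed cells. Assay organism is a strain with a defined genetic change affecting cell-cycle control.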
# [10] = NCI Yeast Anticancer Drug Screen. Data for the cln2 rad14 strain (AID 165);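 also: 0% = growth equal to vehicle treated cultures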; details: S. cerevisiae cln2 rad14 strain, active compounds read high
# Method in brief: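 Relative to vehicle controls, growth inhibition of compound-treated cln2 rad14 yeast was recorded.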
# [11] = NCI Yeast Anticancer Drug Screen. Data for the bub3 strain (AID 167); details: S. cerevisiae bub3 mutant strain, active compounds read high
# Method in brief: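 Whole-cell yeast assay. The mutant strain was incubated with compounds, and growth inhibition was determined by comparison with vehicle-treated cells.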
# [12] = NCI Yeast Anticancer Drug Screen. Data for the mlh1 strain (AID 171);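 also: 0% = growth of vehicle-treated control cultures of the same strain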; details: S. cerevisiae mlh1 strain growth inhibition, active compounds read high
# Method in brief: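 Steps: expose the defined-mutant yeast strain to compound; expose a parallel culture to vehicle; measure growth; express compound effect as inhibition relative to the vehicle culture.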
# [13] = NCI Yeast Anticancer Drug Screen. Data for the sgs1 strain (AID 173);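 also: 0% = growth of vehicle-only control cultures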; details: S. cerevisiae sgs1 mutant, active compounds read high
# Method in brief: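 Treat defined-mutant yeast with compound; measure growth; calculate inhibition relative to vehicle-treated cells.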
# [14] = NCI Yeast Anticancer Drug Screen. Data for the mlh1 rad18 strain (AID 175); details: S. cerevisiae mlh1 rad18 strain growth inhibition, active compounds read high
# Method in brief: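 Test agents were incubated with a yeast strain of defined genotype (DNA damage repair defect). Inhibition of growth was derived by comparison with vehicle-exposed cultures.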
# [15] = NCI Yeast Anticancer Drug Screen. Data for the rad18 strain (AID 177); details: S. cerevisiae rad18 mutant growth inhibition, active compounds read high
# Method in brief: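 A genetically defined yeast mutant impaired in DNA damage repair was treated with test compounds, then its growth was measured against cultures receiving vehicle alone.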
# [16] = at 5.0 µM (retest, dose inferred, filed as 0.5)
# [17] = at 50.0 µM (retest, dose inferred, filed as 5.0)
compound,measurement,setting,value
CCOC(=O)C(C(=O)OCC)=P(c1ccccc1)(c1ccccc1)c1ccccc1,growth inhibition,[1]; at 1.2 µM,0%
same,growth inhibition,[1]; at 3.7 µM,0%
same,growth inhibition,[1]; at 11.0 µM,2%
same,growth inhibition,[1]; at 33.0 µM,0%
same,growth inhibition,[1]; at 100.0 µM,95% (active)
same,growth inhibition,[2]; at 1.2 µM,0%
same,growth inhibition,[2]; at 3.7 µM,1%
same,growth inhibition,[2]; at 11.0 µM,1%
same,growth inhibition,[2]; at 33.0 µM,-3%
same,growth inhibition,[2]; at 100.0 µM,93% (active)
same,growth inhibition,[3]; at 1.2 µM,-2%
same,growth inhibition,[3]; at 3.7 µM,-3%
same,growth inhibition,[3]; at 11.0 µM,-2%
same,growth inhibition,[3]; at 33.0 µM,-1%
same,growth inhibition,[3]; at 100.0 µM,3%
same,growth inhibition,[4]; at 1.2 µM,0%
same,growth inhibition,[4]; at 3.7 µM,3%
same,growth inhibition,[4]; at 11.0 µM,1%
same,growth inhibition,[4]; at 33.0 µM,-6%
same,growth inhibition,[4]; at 100.0 µM,78% (active)
same,growth inhibition,[5]; at 1.2 µM,-58%
same,growth inhibition,[5]; at 3.7 µM,0%
same,growth inhibition,[5]; [16],-2%
same,growth inhibition,[5]; at 11.0 µM,-3%
same,growth inhibition,[5]; at 33.0 µM,-3%
same,growth inhibition,[5]; [17],36%
same,growth inhibition,[5]; at 50.0 µM,12.4%
same,growth inhibition,[5]; at 100.0 µM,96% (active)
same,growth inhibition,[6]; at 1.2 µM,0%
same,growth inhibition,[6]; at 3.7 µM,-1%
same,growth inhibition,[6]; [16],1%
same,growth inhibition,[6]; at 11.0 µM,0%
same,growth inhibition,[6]; at 33.0 µM,0%
same,growth inhibition,[6]; [17],16%
same,growth inhibition,[6]; at 50.0 µM,12.1%
same,growth inhibition,[6]; at 100.0 µM,98% (active)
same,growth inhibition,[7]; at 1.2 µM,0%
same,growth inhibition,[7]; at 3.7 µM,2%
same,growth inhibition,[7]; at 11.0 µM,5%
same,growth inhibition,[7]; at 33.0 µM,6%
same,growth inhibition,[7]; at 100.0 µM,93% (active)
same,growth inhibition,[8]; [16],-10%
same,growth inhibition,[8]; [17],60%
same,growth inhibition,[8]; at 50.0 µM,47%
same,growth inhibition,[9]; at 1.2 µM,0%
same,growth inhibition,[9]; at 3.7 µM,-1%
same,growth inhibition,[9]; at 11.0 µM,-1%
same,growth inhibition,[9]; at 33.0 µM,-2%
same,growth inhibition,[9]; at 100.0 µM,84% (active)
same,growth inhibition,[10]; [16],0%
same,growth inhibition,[10]; [17],-3%
same,growth inhibition,[10]; at 50.0 µM,-2.05%
same,growth inhibition,[11]; at 1.2 µM,-1%
same,growth inhibition,[11]; at 3.7 µM,1%
same,growth inhibition,[11]; [16],-3%
same,growth inhibition,[11]; at 11.0 µM,1%
same,growth inhibition,[11]; at 33.0 µM,-3%
same,growth inhibition,[11]; [17],19%
same,growth inhibition,[11]; at 50.0 µM,5%
same,growth inhibition,[11]; at 100.0 µM,93% (active)
same,growth inhibition,[12]; at 1.2 µM,1%
same,growth inhibition,[12]; at 3.7 µM,-2%
same,growth inhibition,[12]; at 11.0 µM,0%
same,growth inhibition,[12]; at 33.0 µM,1%
same,growth inhibition,[12]; at 100.0 µM,92% (active)
same,growth inhibition,[13]; at 1.2 µM,0%
same,growth inhibition,[13]; at 3.7 µM,0%
same,growth inhibition,[13]; at 11.0 µM,0%
same,growth inhibition,[13]; at 33.0 µM,4%
same,growth inhibition,[13]; at 100.0 µM,94% (active)
same,growth inhibition,[14]; [16],0%
same,growth inhibition,[14]; [17],26%
same,growth inhibition,[14]; at 50.0 µM,21.1%
same,growth inhibition,[15]; at 1.2 µM,1%
same,growth inhibition,[15]; at 3.7 µM,7%
same,growth inhibition,[15]; at 11.0 µM,16%
same,growth inhibition,[15]; at 33.0 µM,12%
same,growth inhibition,[15]; at 100.0 µM,95% (active)
COc1ccc(C/C=N/Nc2ccc([N+](=O)[O-])cc2)cc1OC,growth inhibition,[1]; at 1.2 µM,8%
same,growth inhibition,[1]; at 3.7 µM,12%
same,growth inhibition,[1]; at 11.0 µM,18%
same,growth inhibition,[1]; at 33.0 µM,39%
same,growth inhibition,[1]; at 100.0 µM,42%
same,growth inhibition,[2]; at 1.2 µM,4%
same,growth inhibition,[2]; at 3.7 µM,2%
same,growth inhibition,[2]; at 11.0 µM,5%
same,growth inhibition,[2]; at 33.0 µM,-1%
same,growth inhibition,[2]; at 100.0 µM,2%
same,growth inhibition,[3]; at 1.2 µM,15%
same,growth inhibition,[3]; at 3.7 µM,29%
same,growth inhibition,[3]; at 11.0 µM,33%
same,growth inhibition,[3]; at 33.0 µM,35%
same,growth inhibition,[3]; at 100.0 µM,51%
same,growth inhibition,[4]; at 1.2 µM,2%
same,growth inhibition,[4]; at 3.7 µM,12%
same,growth inhibition,[4]; at 11.0 µM,9%
same,growth inhibition,[4]; at 33.0 µM,4%
same,growth inhibition,[4]; at 100.0 µM,23%
same,growth inhibition,[5]; at 1.2 µM,27%
same,growth inhibition,[5]; at 3.7 µM,36%
same,growth inhibition,[5]; [16],9%
same,growth inhibition,[5]; at 11.0 µM,28%
same,growth inhibition,[5]; at 33.0 µM,56%
same,growth inhibition,[5]; [17],97% (active)
same,growth inhibition,[5]; at 50.0 µM,98.1% (active)
same,growth inhibition,[5]; at 100.0 µM,66%
same,growth inhibition,[6]; at 1.2 µM,1%
same,growth inhibition,[6]; at 3.7 µM,3%
